This is an account of results in PubChem BioAssay (Tox21).

Records with an inconclusive call do not appear. Calls of active or inactive are those of the source. Calls follow the shape of the dose curve; as a rule, active = well fitted curve in the direction sought with a large enough effect in the repeat runs; inconclusive = weak or mixed curves; inactive = no such curve, though single readings can be large; an effect the other way counts as inactive or inconclusive.
% is scaled to controls: 0 for no effect and ±100 for the full control effect; potency is read from the fitted curve at half-maximal effect.

A short description of one assay: A CellTox Green Cytotoxicity Assay to monitor cytotoxicity in HEK293 cells - 8 hour (AID 1224884). Also: nearly all actives have a fitted effect of over 35% in size. Particulars: CellTox Green fluorescence; series mostly up to 76.8 µM; cytotoxicity increase: at the top concentration. The method, boiled down: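 Fluorescence intensity, read at 0, 8, 16, 24, 32 and 40 h of compound treatment, reflected dye binding to DNA of dead HEK293 cells; compounds (23 nL, DMSO) were added 5 h after plating cells with reagent.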
Take `CC(C)(C)c1cc([N+](=O)[O-])cc(C(C)(C)C)c1O`: the “cytotoxicity increase” value was -0.609% (inactive). The same measure, in the same setting: then `Cc1cc(C(C)(C)c2cc(C)c(O)c(C)c2)cc(C)c1O`, with -6.32% (inactive); and `C[C@]12CC[C@@H]3c4ccc(OC(=O)N(CCCl)CCCl)cc4CC[C@H]3[C@@H]1CC[C@@H]2O`, with 0.0682% [at 35.3 µM] (inactive). `CC(C)OC(=S)S`: the “cytotoxicity increase” value is -0.859% (inactive). In the case of `Clc1ccc(CCC(Cn2ccnc2)Sc2c(Cl)cccc2Cl)cc1` (centres undefined), the “cytotoxicity increase” value is 14.1% [at 35.3 µM] (inactive). On to `ClC1=C(Cl)[C@]2(Cl)[C@@H]3[C@@H]4C[C@@H]([C@H]5O[C@@H]45)[C@@H]3[C@@]1(Cl)C2(Cl)Cl`, for which the Potency was 27.5 µM (active).

Consider `Oc1cc(Cl)c(Cl)c(Cl)c1`, for which the “cytotoxicity increase” value is 15.3% (inactive).

Consider `CCCCOCN(C(=O)CCl)c1c(CC)cccc1CC`, for which the “cytotoxicity increase” value is 11.5% (inactive).

The next assay in a line: qHTS RealTime-Glo MT Cell Viability Assay in HepG2 cells - 16 hour (AID 1224885). Also: nearly all actives have a fitted effect of over 50% in size. Particulars: RealTime-Glo luminescence; series mostly up to 76.8 µM; activity change, negative = cytotoxic: at the top concentration. In short, it runs like this: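 Real-time, nonlytic viability: 600 HepG2 cells/well mixed with NanoLuc enzyme plus prosubstrate; 5 h settle, compound (DMSO) added by pintool; luminescence monitored over 40 h at 37 C.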
(qHTS replaces the single test concentration by a dilution series.)
As for `CC(=O)OC1(c2ccccc2)CCN(CCc2ccccc2)CC1`, the “activity change, negative = cytotoxic” value is -15% (inactive). In the case of `CSCCCN=C=S`, the “activity change, negative = cytotoxic” value was -9.53% (inactive). On the same count and under the same terms, then `O=[N+]([O-])c1c2ccccc2cc2ccccc12`, with -16.2% (inactive); and `O=C(CBr)c1ccc(O)cc1`, with -8.71% (inactive); and `CCCN(CCC)CCc1c[nH]c2ccccc12`, with -12% (inactive).

`CC1CCC(C(C)C)C(OC(=O)c2ccccc2N)C1` (centres undefined): the “activity change, negative = cytotoxic” value is -12.4% (inactive). On the same count and under the same terms, then `CCOC(=O)c1ccccc1S(=O)(=O)NC(=O)Nc1nc(Cl)cc(OC)n1`, with 3.76% (inactive). On to `CC(C)(C)C(O)C(Oc1ccc(-c2ccccc2)cc1)n1cncn1` (centres undefined), for which the “activity change, negative = cytotoxic” value was -22.2% (inactive).

For `[Cl][Sb]([Cl])[Cl]`, the “activity change, negative = cytotoxic” value was -9.61% (inactive). Still for that read-out and setting: next, `CCOP(=S)(OCC)OC(Cl)C(Cl)(Cl)Cl` (centres undefined): -2.96% (inactive). On the same count and under the same terms, then `CC(Cc1ccc(C(C)(C)C)cc1)CN1C[C@@H](C)O[C@@H](C)C1` (some centres undefined), with -12.3% (inactive). Turning to `Clc1ccc(CO/N=C(\Cn2ccnc2)c2ccc(Cl)cc2Cl)c(Cl)c1`, the Potency was 21.3 µM (active). Consider `CC(=O)/C=C/c1ccc2c(c1)OCO2`, for which the “activity change, negative = cytotoxic” value was -6.54% (inactive). The same measure, in the same setting: then `O=[N+]([O-])c1cc(Cl)ccc1Cl`, with -8.61% (inactive). For `Nc1ccccc1C(=O)Oc1ccc2ccccc2c1`, the “activity change, negative = cytotoxic” value was -20% (inactive). Still for that read-out and setting: next, `COc1ccc(OC)c(C=O)c1`: 0.465% (inactive); `CCOP(=O)(NC(C)C)Oc1ccc(SC)c(C)c1` (centres undefined): -11.2% (inactive); `CC(C)Oc1cccc(NC(=O)c2ccccc2C(F)(F)F)c1`: -24.6% (inactive).

Take `C[C@]12CC[C@@H]3c4ccc(OC(=O)N(CCCl)CCCl)cc4CC[C@H]3[C@@H]1CC[C@@H]2O`: the “activity change, negative = cytotoxic” value is -14.6% [at 35.3 µM] (inactive). The same measure, in the same setting: then `CC(C)OC(=S)S`, with -0.862% (inactive). As to `ClC1=C(Cl)[C@]2(Cl)[C@@H]3[C@@H]4C[C@@H]([C@H]5O[C@@H]45)[C@@H]3[C@@]1(Cl)C2(Cl)Cl`, the Potency is 43.6 µM (active). Take `Oc1cc(Cl)c(Cl)c(Cl)c1`: the “activity change, negative = cytotoxic” value is -16% (inactive). The same measure, in the same setting: next, `CC(=O)c1cc(C(C)(C)C)cc2c1CCC2(C)C`: -4.46% (inactive).

Another assay can be described thus: qHTS RealTime-Glo MT Cell Viability Assay in HEK293 cells - 24 hour (AID 1224886). Also: nearly all actives have a fitted effect of over 50% in size. As to activity change, negative = cytotoxicity: top concentration of the series differs between compounds. Particulars: RealTime-Glo luminescence; series mostly up to 76.8 µM; activity change, negative = cytotoxicity: at the top concentration. The method, boiled down: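 Cells + reagent dispensed (600 cells/well, HEK293) → 5 h at 37 C/5% CO2 → 23 nL compound in DMSO pinned → 40 h at 37 C → luminescence read at 0, 8, 16, 24, 32, 40 h.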
As for `CC(=O)OC1(c2ccccc2)CCN(CCc2ccccc2)CC1`, the Potency was 28.2 µM (active).

Regarding `C=CCC1=C(C)C(OC(=O)C2C(C=C(C)C)C2(C)C)CC1=O` (centres undefined), the Potency was 23.2 µM (active). In the case of `O=[N+]([O-])c1c2ccccc2cc2ccccc12`, the “activity change, negative = cytotoxicity” value was -3.25% (inactive).
